Test results reported in PubChem BioAssay.
The source made the active and inactive calls.

Key:
[1] = binders of probe aFSTL3 on microarray, primary screen, stem cell growth factor project, biochemical, small-molecule microarray, fluorescence 635/667 (AID 1064); conditions: higher = more signal;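 note: measures binding of the biotinylated anti-FSTL3 antibody to printed compounds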
[2] = binders from COS7 lysate, DM2A8 probe, primary screen, torsin A project, cell lysate, small-molecule microarray, fluorescence 635/667 (AID 1065); conditions: higher = more signal, COS7 lysate expressing mutant human TOR1A
[3] = binders of probe aFGF2 on microarray, primary screen, stem cell growth factor project, biochemical, small-molecule microarray, fluorescence 635/667 (AID 1067); conditions: higher = more signal;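 note: measures binding of biotinylated aFGF2 protein to printed compounds on slides; z-score merges feature fluorescence and signal-to-noise across triplicate slides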
[4] = binders of probe aFGF10 on microarray, primary screen, stem cell growth factor project, biochemical, small-molecule microarray, fluorescence 635/667 (AID 1071); conditions: higher = more signal;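 note: score merges 667 nm spot intensity and signal to noise from triplicate slides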
[5] = biological target: Neurogenic locus notch homolog protein 2 (Homo sapiens) (UniProt Q04721); assay: Notch2 binders on small-molecule microarrays, primary screen, biochemical, small-molecule microarray, 635 nm fluorescence, stem cell growth factors (AID 1073); conditions: Notch2 binding, higher = more signal
[6] = biological target: Pro-neuregulin-1, membrane-bound isoform (Homo sapiens) (UniProt Q02297); assay: NRG1 binders on small-molecule microarrays, primary screen, psychiatric disease protein project, biochemical, small-molecule microarray, fluorescence 635/667 (AID 1075); conditions: NRG1 binding, 635 nm fluorescence, higher = more signal;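 note: score combines 667 nm spot fluorescence with signal to noise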
[7] = test system: Neuregulin-1 EGF-like domain; assay: binders of neuregulin-1 EGF-like domain, primary screen, biochemical, small-molecule microarray, 635 nm fluorescence (AID 1081); conditions: small-molecule microarray binding, higher = more signal;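 note: binding of the protein to compounds printed on small-molecule microarray slides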
[8] = FRG1 promoter luciferase signal modulators, primary screen, FRG1 inhibition for FSHD, cell-based, C2C12 myotubes, firefly/Renilla luciferase, luminescence (AID 1084); conditions: higher = more signal, called active from +8 up or from −8 down
[9] = binders of probe aFST on microarray, primary screen, stem cell growth factor project, biochemical, small-molecule microarray, fluorescence 635/667 (AID 1086); conditions: higher = more signal;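 note: score merges 667 nm fluorescence with signal-to-noise of each printed compound spot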
[10] = binders of probe aHhip on microarray, primary screen, stem cell growth factor project, biochemical, small-molecule microarray, fluorescence 635/667 (AID 1087); conditions: higher = more signal;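 note: score merges spot fluorescence at 667nm with spot signal to noise ratio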
[11] = test system: PRMT1 (protein arginine N-methyltransferase 1); assay: PRMT1 binders on small-molecule microarrays, primary screen, biochemical, small-molecule microarray, 635 nm fluorescence (AID 1088); conditions: small-molecule microarray binding, higher = more signal;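 note: binding of Prmt1 protein to compounds spotted on small-molecule microarray slides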
[12] = yeast growth modulation, basal conditions, primary screen, YJM789 clinical isolate, OD600, 24 h (AID 1089);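 note: growth of clinical yeast isolate S. cerevisiae YJM 789 seeded 1000 cells per well; test concentration not given here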; conditions: S. cerevisiae YJM789 growth, higher = more signal, called active from +8 up or from −8 down
[13] = fission yeast growth modulation, primary screen, strain 972, OD600, 24 h, no modulator (AID 1090);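 note: basal condition with compound alone and no growth modifier present; test concentration not given here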; conditions: S. pombe 972 growth, higher = more signal, called active from +8 up or from −8 down
[14] = S. cerevisiae growth modulation with rapamycin, primary screen, strain BY4716, OD600, 96 h (AID 1091); conditions: higher = more signal, called active from +8 up or from −8 down; note: test concentration not given here
[15] = biological target: Torsin-1A-interacting protein 2 (Homo sapiens) (UniProt Q8NFQ8); assay: LULL1 binders on small-molecule microarray, primary screen, cell lysate, human LULL1 lysate, 635/667 nm fluorescence (AID 1092); conditions: hLULL1 lysate binding, 635 nm fluorescence, higher = more signal;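 note: probe is lysate of COS7 cells overexpressing human LULL1; score merges per-feature 667 nm fluorescence with signal-to-noise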
[16] = E. coli growth modulation, two-sided OD650, primary screen, E. coli filamentation project, strain DRC41, 24 h (AID 1093); conditions: OD650, 24 h, higher = more signal, called active from +8 up or from −8 down;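 note: MC1000 strain lacking acrAB efflux and sulA so SOS filamentation is blocked; test concentration not given here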
[17] = small-molecule microarray binders of probe aLefty2, primary screen, biochemical, biotinylated probe, 635/667 nm fluorescence (AID 1094); conditions: higher = more signal;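 note: score merges spot fluorescence near 667 nm with spot signal-to-noise ratio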
[18] = test system: Noggin (protein binding on small-molecule microarray); assay: Noggin binders on small-molecule microarray, primary screen, biochemical, 635/667 nm fluorescence (AID 1095); conditions: 635 nm fluorescence, higher = more signal;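 note: score merges 667 nm feature fluorescence with signal to noise over triplicate slides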
[19] = biological target: Neurogenic locus notch homolog protein 3 (Homo sapiens) (UniProt Q9UM47); assay: NOTCH3 binders on small-molecule microarray, primary screen, biochemical, 635/667 nm fluorescence (AID 1096); conditions: NOTCH3 binding, 635 nm fluorescence, higher = more signal
[20] = small-molecule microarray binders of probe aEGFR, primary screen, biochemical, biotinylated probe, 635/667 nm fluorescence (AID 1097); conditions: higher = more signal;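 note: probe is a biotinylated anti-EGFR antibody binding compounds printed on slides; score combines fluorescence near 667 nm and signal to noise of each spot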

Pro-neuregulin-1, membrane-bound isoform (Homo sapiens), sequence (Q02297 whole entry, looked up, the tested form may be a part, canonical isoform): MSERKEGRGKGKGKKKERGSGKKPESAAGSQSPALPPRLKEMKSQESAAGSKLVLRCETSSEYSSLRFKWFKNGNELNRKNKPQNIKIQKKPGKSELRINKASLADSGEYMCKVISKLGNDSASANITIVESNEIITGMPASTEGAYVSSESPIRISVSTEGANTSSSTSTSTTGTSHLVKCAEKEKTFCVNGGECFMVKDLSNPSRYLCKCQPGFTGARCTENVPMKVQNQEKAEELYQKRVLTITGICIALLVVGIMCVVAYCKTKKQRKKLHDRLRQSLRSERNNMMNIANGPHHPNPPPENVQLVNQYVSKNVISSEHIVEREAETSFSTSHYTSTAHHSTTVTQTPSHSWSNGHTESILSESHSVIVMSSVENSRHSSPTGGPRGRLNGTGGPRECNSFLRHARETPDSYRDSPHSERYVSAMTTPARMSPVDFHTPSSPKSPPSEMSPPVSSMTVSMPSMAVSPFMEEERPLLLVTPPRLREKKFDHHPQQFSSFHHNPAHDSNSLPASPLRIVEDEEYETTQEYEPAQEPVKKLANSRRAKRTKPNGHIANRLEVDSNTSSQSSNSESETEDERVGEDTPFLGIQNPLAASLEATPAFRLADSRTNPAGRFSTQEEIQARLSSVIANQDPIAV
Neurogenic locus notch homolog protein 2 (Homo sapiens), sequence (Q04721 whole entry, looked up, canonical isoform): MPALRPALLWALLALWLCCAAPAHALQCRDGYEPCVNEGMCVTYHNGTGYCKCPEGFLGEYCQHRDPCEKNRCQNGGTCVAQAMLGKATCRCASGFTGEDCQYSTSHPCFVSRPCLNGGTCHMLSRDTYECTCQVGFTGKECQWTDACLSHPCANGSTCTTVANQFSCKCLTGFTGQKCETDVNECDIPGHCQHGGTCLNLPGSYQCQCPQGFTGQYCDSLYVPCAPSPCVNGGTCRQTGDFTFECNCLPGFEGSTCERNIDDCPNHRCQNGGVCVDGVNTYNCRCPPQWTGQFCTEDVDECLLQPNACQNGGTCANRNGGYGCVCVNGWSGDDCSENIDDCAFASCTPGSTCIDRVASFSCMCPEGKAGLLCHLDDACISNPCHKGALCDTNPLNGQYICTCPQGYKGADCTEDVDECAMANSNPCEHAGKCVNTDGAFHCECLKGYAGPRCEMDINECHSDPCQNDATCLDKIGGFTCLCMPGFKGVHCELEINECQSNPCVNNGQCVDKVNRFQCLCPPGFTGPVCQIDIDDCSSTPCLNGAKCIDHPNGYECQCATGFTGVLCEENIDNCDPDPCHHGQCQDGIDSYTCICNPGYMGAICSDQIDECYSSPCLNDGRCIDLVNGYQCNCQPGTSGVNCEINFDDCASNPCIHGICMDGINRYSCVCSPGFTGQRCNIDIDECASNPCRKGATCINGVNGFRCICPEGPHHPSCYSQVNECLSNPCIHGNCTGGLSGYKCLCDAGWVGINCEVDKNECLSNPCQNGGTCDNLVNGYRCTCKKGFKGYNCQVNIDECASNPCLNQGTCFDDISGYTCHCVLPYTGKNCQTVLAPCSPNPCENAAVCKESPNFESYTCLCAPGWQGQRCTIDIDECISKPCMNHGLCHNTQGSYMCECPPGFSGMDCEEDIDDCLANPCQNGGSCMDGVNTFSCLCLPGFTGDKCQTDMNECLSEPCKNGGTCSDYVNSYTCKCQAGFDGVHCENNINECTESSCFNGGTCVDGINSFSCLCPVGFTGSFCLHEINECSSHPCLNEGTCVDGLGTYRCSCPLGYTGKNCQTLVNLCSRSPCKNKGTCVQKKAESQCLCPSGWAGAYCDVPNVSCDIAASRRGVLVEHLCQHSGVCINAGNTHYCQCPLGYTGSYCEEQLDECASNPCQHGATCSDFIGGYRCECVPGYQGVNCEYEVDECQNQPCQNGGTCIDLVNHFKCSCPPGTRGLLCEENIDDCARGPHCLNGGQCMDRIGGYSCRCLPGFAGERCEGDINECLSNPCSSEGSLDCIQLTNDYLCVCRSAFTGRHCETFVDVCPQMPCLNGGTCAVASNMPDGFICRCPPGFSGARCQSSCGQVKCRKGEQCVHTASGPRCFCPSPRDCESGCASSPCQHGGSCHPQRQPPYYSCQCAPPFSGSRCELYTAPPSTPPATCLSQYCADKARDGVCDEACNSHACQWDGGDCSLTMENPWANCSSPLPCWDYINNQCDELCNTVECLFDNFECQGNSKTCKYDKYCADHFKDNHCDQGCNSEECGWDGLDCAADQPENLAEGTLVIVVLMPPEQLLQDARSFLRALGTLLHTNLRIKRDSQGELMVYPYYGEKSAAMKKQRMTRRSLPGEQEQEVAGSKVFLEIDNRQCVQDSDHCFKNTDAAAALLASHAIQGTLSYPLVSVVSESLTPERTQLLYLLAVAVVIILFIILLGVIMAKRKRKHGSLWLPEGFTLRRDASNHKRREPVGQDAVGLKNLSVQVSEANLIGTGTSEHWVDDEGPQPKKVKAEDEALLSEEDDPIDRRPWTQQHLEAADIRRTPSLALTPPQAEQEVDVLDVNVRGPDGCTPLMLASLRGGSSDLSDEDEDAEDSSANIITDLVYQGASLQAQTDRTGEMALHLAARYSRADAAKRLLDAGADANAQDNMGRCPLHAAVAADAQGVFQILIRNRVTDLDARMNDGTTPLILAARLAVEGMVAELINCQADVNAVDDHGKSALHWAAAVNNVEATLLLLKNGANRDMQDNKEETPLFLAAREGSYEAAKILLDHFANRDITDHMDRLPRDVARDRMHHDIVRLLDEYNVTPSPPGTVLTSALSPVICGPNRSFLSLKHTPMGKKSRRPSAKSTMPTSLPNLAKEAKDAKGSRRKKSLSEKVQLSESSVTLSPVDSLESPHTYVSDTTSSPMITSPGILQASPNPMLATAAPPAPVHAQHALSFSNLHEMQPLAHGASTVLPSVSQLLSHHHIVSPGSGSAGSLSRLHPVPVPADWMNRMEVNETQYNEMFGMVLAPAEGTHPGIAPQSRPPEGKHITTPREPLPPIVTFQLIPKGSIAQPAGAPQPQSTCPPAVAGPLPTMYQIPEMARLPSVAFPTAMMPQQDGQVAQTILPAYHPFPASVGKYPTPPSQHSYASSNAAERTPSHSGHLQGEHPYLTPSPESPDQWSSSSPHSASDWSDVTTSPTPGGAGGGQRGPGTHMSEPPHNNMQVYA
Torsin-1A-interacting protein 2 (Homo sapiens), sequence (Q8NFQ8 whole entry, looked up): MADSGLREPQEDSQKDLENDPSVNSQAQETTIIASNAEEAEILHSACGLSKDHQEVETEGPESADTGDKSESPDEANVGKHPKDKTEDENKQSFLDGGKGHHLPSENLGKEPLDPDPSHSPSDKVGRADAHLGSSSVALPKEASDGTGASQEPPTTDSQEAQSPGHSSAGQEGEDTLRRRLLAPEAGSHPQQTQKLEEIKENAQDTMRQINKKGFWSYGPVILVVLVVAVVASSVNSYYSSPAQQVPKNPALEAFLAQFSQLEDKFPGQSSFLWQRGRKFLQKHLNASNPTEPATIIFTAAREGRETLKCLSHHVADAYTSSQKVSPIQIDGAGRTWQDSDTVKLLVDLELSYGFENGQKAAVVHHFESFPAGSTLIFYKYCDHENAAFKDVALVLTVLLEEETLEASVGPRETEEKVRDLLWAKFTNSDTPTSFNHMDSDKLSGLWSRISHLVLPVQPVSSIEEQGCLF

SMILES	composite z-score [1]	composite z-score [2]	composite z-score [3]	composite z-score [4]	composite z-score [5]	composite z-score [6]	composite z-score [7]	z-score [8]	composite z-score [9]	composite z-score [10]	composite z-score [11]	z-score [12]	z-score [13]	z-score [14]	composite z-score [15]	z-score [16]	composite z-score [17]	composite z-score [18]	composite z-score [19]	composite z-score [20]
C=CCN(C(=O)C1N(c2ccc(CCO)cc2)C(=O)C2C(C(=O)O)C3C=CC21O3)C(C)(C)C (stereo not given)	1.73	-1.15	-0.243	-2.12	-2.34	-0.367	0.915	0.4 (inactive)	-1.08	-0.403	-1.91	-0.696 (inactive)	-1.89 (inactive)	-0.569 (inactive)	1.94	2.89 (inactive)	-0.014	-3.2	-1.92	-0.356
C#CCCCON=C1C[C@@H](O)[C@@H](O)[C@@H]2[C@@H]3C(=O)N(Cc4ccc5c(c4)OCO5)C(=O)[C@@H]3CC[C@@H]12	-0.158	-0.022	-0.0684	0.456	0.204	0.166	0.562	-0.177 (inactive)	0.351	0.0695	0.652	0.755 (inactive)	0.783 (inactive)	0.271 (inactive)	0.852	0.105 (inactive)	-0.0367	-0.0201	0.0568	-0.0389
O=C1C2C=CC(C(O)c3ccccc3)N(n3cnnc3)C2C(=O)N1Cc1ccccc1 (stereo not given)	0.43	-0.399	-0.0598	0.118	0.729	1.33	0.544	-1.43 (inactive)	0.364	-0.16	0.345	-1.3 (inactive)	0.264 (inactive)	-0.881 (inactive)	1.28	-0.734 (inactive)	0.116	-0.0596	-0.163	-0.0112
C=C(COC)/C(=C/C[C@@H](OC(=O)c1ccncc1)c1ccc(OCCO)cc1)c1cc(C(=O)OC)ccc1OC	-0.202	0.984	-0.0775	0.702	0.864	1.44	1.2	-2.14 (inactive)	0.238	0.219	1.57	-1.08 (inactive)	-2.06 (inactive)	-1.83 (inactive)	2.75	2.15 (inactive)	-0.0903	0.861	1.12	-0.0129
COc1cc2c(cc1OC)CN(C(=O)[C@@H]1[C@H]3C(=O)O[C@H](c4ccccc4)[C@H](c4ccccc4)N3[C@H](c3ccccc3OCCO)[C@@]13C(=O)Nc1ccccc13)CC2	-1.08	1.04	-0.148	0.575	0.803	1.39	1.18	-0.268 (inactive)	-0.44	-0.702	1.55	2.39 (inactive)	1.19 (inactive)	5.58 (inactive)	1.76	1.92 (inactive)	-0.301	0.208	1.05	-0.198
COc1ccc(CCN2C(=O)[C@@]3(c4ccc([N+](=O)[O-])cc4)CC(=O)N(CC45CC6CC(CC(C6)C4)C5)[C@@H]3c3ccc(CO)cc32)cc1	0.188	-0.063	0.0201	0.142	-0.18	0.978	0.956	-0.241 (inactive)	-0.0561	-0.0296	1.55	0.0722 (inactive)	-0.3 (inactive)	-1.6 (inactive)	2.09	-0.463 (inactive)	0.141	-0.223	0.294	-0.109
CCOC(=O)C[C@H]1[C@H](OC(=O)c2cc3ccccc3oc2=O)[C@@H](NC(=O)C2CCCCC2)c2cc(OCCCO)ccc2N1C(=O)c1ccc2ccccc2n1	-0.662	0.0931	-0.179	0.414	0.432	0.295	0.675	-0.541 (inactive)	0.33	-0.0645	1.06	0.152 (inactive)	0.802 (inactive)	1.29 (inactive)	1.17	-0.865 (inactive)	-0.124	0.87	1.02	-0.154
[N-]=[N+]=NCc1ccccc1C[C@]1(C(=O)N2CCCCC2)N=C(c2ccc(OCCCO)cc2)O[C@H]1c1ccccc1CN=[N+]=[N-]	-0.0017	0.759	0.0342	0.765	0.776	1.63	1.19	-1.62 (inactive)	1.29	0.142	1.55	0.551 (inactive)	0.118 (inactive)	8.36 (active)	3.35	-0.004 (inactive)	-0.0041	0.686	1.14	-0.0703
CCN1C(C)=C(C(=O)OC)[C@@H](c2ccccc2)N2C(=O)[C@](O)(C(=O)OC)[C@@H](c3ccccc3)C(C(C)=O)=C12	-0.0393	-0.0183	-0.0621	0.391	0.991	-0.485	0.913	-1.88 (inactive)	0.283	-0.262	-0.107	-3.56 (inactive)	-3.03 (inactive)	-2.26 (inactive)	0.241	0.556 (inactive)	0.0417	0.506	0.768	0.186
C[C@]1(C(=O)NCCN2CCOCC2)c2ccccc2C(=O)N(Cc2ccccc2)[C@H]1c1ccc(CO)cc1	-0.0452	0.789	0.0008	-0.425	-0.522	1.35	1.26	-0.351 (inactive)	-0.352	-0.0346	-0.804	0.364 (inactive)	-0.304 (inactive)	-0.877 (inactive)	2.99	0.0355 (inactive)	-0.0539	-0.54	-0.911	-0.23
